PG9 Ab binder: small molecules binding HIV-1 gp120 antibody PG9; TR-FRET gp120-PG9 antibody binding; inhibition, % at 6.7 µM; hit rate 0.43% among 360,000; AID 624416; in the data active = inhibition above about 8.5%
UHRF1 MBD2 ctr: human UHRF1 methylated DNA binding inhibitors; inhibition, % at 4.4 µM; UHRF1 binding to methylated oligo, TR-FRET; hit rate 0.75% among 370,000; in the data active = inhibition above about 21%;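 note: UHRF1 SRA domain binding a hemimethylated CpG hairpin DNA probe; 0% = median of test compound wells and 100% = reference inhibitor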
Target sequence (Q96T88 whole entry, looked up, the tested form may be a part): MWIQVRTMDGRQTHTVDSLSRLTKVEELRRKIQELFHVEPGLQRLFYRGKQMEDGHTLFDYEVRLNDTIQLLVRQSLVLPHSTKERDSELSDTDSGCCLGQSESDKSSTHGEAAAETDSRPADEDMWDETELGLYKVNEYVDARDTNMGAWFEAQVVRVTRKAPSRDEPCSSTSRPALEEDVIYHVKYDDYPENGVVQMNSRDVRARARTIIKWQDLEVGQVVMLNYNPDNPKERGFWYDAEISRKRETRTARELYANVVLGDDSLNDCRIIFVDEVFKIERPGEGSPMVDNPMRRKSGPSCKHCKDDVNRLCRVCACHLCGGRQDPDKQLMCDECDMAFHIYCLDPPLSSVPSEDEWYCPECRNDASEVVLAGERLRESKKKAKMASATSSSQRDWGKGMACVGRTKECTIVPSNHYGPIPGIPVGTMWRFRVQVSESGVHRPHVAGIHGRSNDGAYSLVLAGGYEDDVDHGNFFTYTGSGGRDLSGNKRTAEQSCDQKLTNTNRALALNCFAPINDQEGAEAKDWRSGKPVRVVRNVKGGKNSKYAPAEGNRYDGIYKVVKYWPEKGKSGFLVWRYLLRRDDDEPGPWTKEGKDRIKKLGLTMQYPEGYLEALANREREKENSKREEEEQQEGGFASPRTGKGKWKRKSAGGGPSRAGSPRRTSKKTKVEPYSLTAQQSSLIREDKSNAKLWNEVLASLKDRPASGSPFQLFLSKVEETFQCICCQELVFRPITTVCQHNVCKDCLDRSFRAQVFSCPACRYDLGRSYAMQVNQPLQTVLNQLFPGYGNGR
rCAG RNA binder: molecules binding r(CAG) RNA repeats; r(CAG) RNA repeat, TO-PRO-1 dye displacement fluorescence; inhibition, % at 3 µM; hit rate 1.3% among 370,000;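 active = inhibition above the plate cutoff, the mean of all test compounds on that plate plus 3 SD, cut at about 35% in these data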;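 note: 0% = DMSO alone and 100% = 100 µM mitoxantrone as full dye displacement; higher means more dye released from RNA so lower well fluorescence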
MBD2 DNA inh: blocks human MBD2 binding to methylated DNA | Q9UBB5 | TR-FRET, MBD2 binding to methylated oligonucleotide | inhibition, % at 4.4 µM | hit rate 0.31% among 370,000 | AID 686964; in the data active = inhibition above about 13%
LEDGF integ inh: blocks HIV-1 LEDGF/p75-dependent DNA integration. TR-FRET IN-LEDGF/p75 DNA integration, Eu/Cy5. inhibition, % at 3.7 µM. hit rate 0.64% among 370,000;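 active = inhibition above the screen-wide mean plus 3 SD, cut at about 13% in these data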;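 note: signal is the Cy5 over europium emission ratio at 671 and 618 nm; 0% = plate median of compound wells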
DNMT1 block: inhibitors of human DNMT1 | AID 588458 | P26358 | DNMT1 molecular beacon, Hinp1I cleavage, fluorescence | hit rate 0.83% among 360,000 | inhibition (reported as % activation of signal), % at 10 µM; in the data active = inhibition above about 50%
PG9 bind confirm: PG9 antibody binding, confirmed; AID 651571; hit rate 90% among 1,500; inhibition, % at 6.7 µM; TR-FRET PG9 antibody binding, biochemical; shares compounds with PG9 Ab binder; in the data active = inhibition above about 9%
PGV04 counter: counter-screen for PG9 binders: binding control antibody PGV04. inhibition, % at 6.7 µM. TR-FRET PGV04 antibody-gp120 binding, biochemical. shares compounds with PG9 Ab binder. hit rate 95% among 1,500; in the data active = inhibition above about 9.5%
PG9 bind DR: PG9 antibody binding, dose response | AID 651848 | 95 tested, under 10 active | TR-FRET PG9 antibody-gp120 binding inhibition | shares compounds with PG9 Ab binder | IC50, µM; in the data active = IC50 below about 10 µM
PGV04 DR counter: PGV04 binding, dose response counter-screen | shares compounds with PG9 Ab binder | TR-FRET binding to control antibody PGV04 | IC50, µM | hit rate 20% among 95
PG126 DR counter: binds control antibody PG126 in PG9 counter-screen | shares compounds with PG9 Ab binder | TR-FRET binding to antibody PG126, counterscreen | IC50, µM | hit rate 20% among 95 | AID 651939
Starred values were filed as active, the others as inactive; i = inactive; . = not tested or not shown. Most compounds without a hit are left out; they make up all but 3.5% or so of the library. Cut-off read from the data, not from the text of the source, unless noted: active = IC50 below about 9 µM; inactive = the rest.

SMILES	PG9 Ab binder	UHRF1 MBD2 ctr	rCAG RNA binder	MBD2 DNA inh	LEDGF integ inh	DNMT1 block	PG9 bind confirm	PGV04 counter	others
O=S1(=O)C=CCN1Cc1cn(Cc2ccccc2)nn1	.	4	0	-4	3	.	.	.
C[C@H]1[C@@H](NC(=O)C(c2ccccc2)c2ccccc2)CC[C@@]23CCCN2C(=O)CCC[C@@H]13	.	0	.	2	1	.	.	.
CCC(=O)Nc1ccc2ccccc2c1	-2	-1	0	5	1	3	.	.
Cc1ccc2cc(C#N)c(NCc3ccccc3)nc2c1	35*	2	1	-2	-3	-4	30*	55*
COC(=O)c1ccc(-c2nc(O)c(C)s2)cc1	-2	-4	1	1	4	0	.	.
COc1cccc(CNC(=O)COC(=O)/C(C#N)=C/c2ccc(N(C)C)cc2)c1	21*	14	4	4	0	18	36*	51*
NS(=O)(=O)c1ccc(CCNC(=O)c2cc(-c3ccccn3)nc3ccc(Br)cc23)cc1	17*	0	13	0	4	17	31*	63*
Cc1cnc(-c2nc3ccccc3n2C(C(=O)NC(C)(C)C)c2ccccc2)cn1 (stereo unspecified)	1	0	1	6	-5	.	.	.
CCCCOc1ccc(S(=O)(=O)N2CCCCCC2)cc1	-1	-2	-3	1	4	1	.	.
CCOC(=O)Nc1sc2c(c1C(=O)OCC)CCC2	0	-1	5	-5	-3	0	.	.
OCC1(CO)COC(/C=C/c2ccccc2)=N1	-1	2	-3	3	1	-1	.	.
Cc1cc2cc(CN3C(=O)c4ccccc4C3=O)ccc2n1C	31*	1	5	0	1	10	39*	63*
CSc1ccccc1NC(=O)Nc1ccccc1Cl	0	0	-2	2	-2	2	.	.
S=c1[nH]c2ccccc2n2cccc12	23*	-1	6	-8	5	-2	17*	15*	PG9 bind DR=i;PGV04 DR counter=i;PG126 DR counter=i
O=C(CNC(=O)c1sc2ccccc2c1Cl)Nc1ccccc1F	12*	-1	2	-1	-3	13	17*	32*
Cc1ccc(-c2cc(C(=O)N(C)Cc3cnn(C)c3C)c3cc(Br)ccc3n2)cc1	21*	2	1	4	-2	-4	25*	30*
COc1ccc(Cl)cc1NC(=O)c1nnn(CC(=O)Nc2ccc3c(c2)OCO3)c1N	10*	-3	11	8	-6	4	20*	27*
CCOC(=O)N1C(=O)C[C@](Sc2ccc(OC)cc2)(C(=O)N2CCN(C(C)=O)CC2)[C@H]1c1ccc(OC)cc1	.	1	3	2	-3	.	.	.
O=C(Cn1nnc(-c2ccccc2NC(=O)c2ccccc2F)n1)NC1CCCC1	12*	-1	2	2	-2	5	40*	43*
Cc1cccc(-c2nsc(SCC(=O)Nc3nccs3)n2)c1	10*	1	-2	1	1	7	9.2*	12*
Cc1ccc(CN2CCSc3ccc(C(=O)NCCCN4CCN(C)CC4)cc32)cc1	25*	0	-3	-6	-1	1	29*	34*
O=c1[nH]c2cc3c(cc2cc1C(c1nnnn1C1CCCC1)N1CCSCC1)OCCO3 (stereo unspecified)	21*	-1	1	0	0	-2	42*	29*	PG9 bind DR=i;PGV04 DR counter=8*;PG126 DR counter=7.8*
